# Experimental data from PubChem BioAssay AID602143 (Vanderbilt Specialized Chemistry Center, 2011).
# Activity calls are given as the source filed them. Cut-off read from the data, not from the text of the source: active = remaining activity below about 50%; inactive = the rest.
# Target: Phospholipase D2 (Homo sapiens) (UniProt O14939)
# Assay: cellular phospholipase D2 activity inhibition – cell-based, HEK293, single concentration (AID 602143);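 note: tested at 200 nM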
# Conditions: HEK293 cellular PLD2 activity, percent of control; hits give low values
# Sequence of Phospholipase D2 (Homo sapiens) (O14939 whole entry, looked up): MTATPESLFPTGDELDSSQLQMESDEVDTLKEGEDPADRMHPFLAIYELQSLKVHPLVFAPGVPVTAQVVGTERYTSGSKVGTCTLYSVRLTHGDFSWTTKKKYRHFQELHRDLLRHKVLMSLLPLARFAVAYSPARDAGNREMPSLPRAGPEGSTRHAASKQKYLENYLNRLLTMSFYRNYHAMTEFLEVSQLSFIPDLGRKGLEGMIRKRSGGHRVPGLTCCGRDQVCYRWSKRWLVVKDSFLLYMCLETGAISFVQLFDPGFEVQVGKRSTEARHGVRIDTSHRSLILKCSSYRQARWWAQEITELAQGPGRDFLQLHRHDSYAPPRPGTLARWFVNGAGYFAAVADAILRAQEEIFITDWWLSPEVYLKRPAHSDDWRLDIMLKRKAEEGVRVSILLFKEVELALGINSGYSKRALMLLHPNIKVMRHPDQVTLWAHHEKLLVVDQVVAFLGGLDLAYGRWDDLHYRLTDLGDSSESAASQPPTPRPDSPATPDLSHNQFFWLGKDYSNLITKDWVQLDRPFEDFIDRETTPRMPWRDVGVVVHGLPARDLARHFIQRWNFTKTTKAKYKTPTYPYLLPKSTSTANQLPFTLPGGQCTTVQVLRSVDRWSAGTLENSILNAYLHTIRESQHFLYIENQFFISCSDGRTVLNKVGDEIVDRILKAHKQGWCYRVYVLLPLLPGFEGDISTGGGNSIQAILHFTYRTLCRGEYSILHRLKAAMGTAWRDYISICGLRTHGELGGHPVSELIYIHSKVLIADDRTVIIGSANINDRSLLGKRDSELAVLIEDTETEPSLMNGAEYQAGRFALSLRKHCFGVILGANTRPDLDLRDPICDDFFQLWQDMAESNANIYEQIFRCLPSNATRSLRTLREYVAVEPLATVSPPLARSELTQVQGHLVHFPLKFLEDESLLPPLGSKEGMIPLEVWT
# Sequence of Phospholipase D2 (Homo sapiens) (O14939 whole entry, looked up): as above
row,Compound,remaining activity
1,O=C(NCCN1CCC(n2c(=O)[nH]c3ccccc32)CC1)c1cccc(F)n1,74.5% (inactive)
2,O=C(NCCN1CCC(C(=O)NCc2ccc(Cl)cc2)CC1)c1ccc2ccccc2c1,106% (inactive)
3,C[C@@H](CN1CCC(n2c(=O)[nH]c3ccccc32)CC1)NC(=O)c1ccc(F)c(F)c1,75.6% (inactive)
4,COc1ccccc1NC(=S)NCCN1CCC(n2c(=O)[nH]c3ccccc32)CC1,126% (inactive)
5,O=C(NCCN1CCC(n2c(=O)[nH]c3ccccc32)CC1)NC(c1ccccc1)c1ccccc1,123% (inactive)
6,NC1(CN2CCC(n3c(=O)[nH]c4ccccc43)CC2)CCCC1 (tested in a mixture with another compound),66.9% (inactive)
7,NC1(CN2CCC(n3c(=O)[nH]c4cc(Cl)ccc43)CC2)CCCC1 (tested in a mixture with another compound),94.3% (inactive)
8,Cc1cccc(NC(=S)NCCN2CCC(n3c(=O)[nH]c4ccccc43)CC2)c1,113% (inactive)
9,C[C@@H](CN1CCC(n2c(=O)[nH]c3ccccc32)CC1)NC(=O)Cc1cccs1,99.6% (inactive)
10,O=C(NCCN1CCC(n2c(=O)[nH]c3ccccc32)CC1)Nc1ccccc1F,105% (inactive)
11,C[C@H](N)CN1CCC(c2nc3ccccc3n2C)CC1 (tested in a mixture with another compound),81.2% (inactive)
12,COc1ccc(S(=O)(=O)NCCN2CCC(n3c(=O)[nH]c4ccccc43)CC2)cc1OC,77.1% (inactive)
13,O=C1c2ccccc2C(=O)N1CCCNCc1ccccn1,116% (inactive)
14,Cc1ccc(S(=O)(=O)NCCN2CCC(n3c(=O)[nH]c4ccccc43)CC2)cc1,77.3% (inactive)
15,O=C(CCN1CCC(n2c(=O)[nH]c3ccccc32)CC1)NCc1ccc(Cl)cc1,85.2% (inactive)
16,C[C@@H](CN1CCC2(CC1)CCN(C)C2=O)NC(=O)c1cnc2ccccc2c1,113% (inactive)
17,O=C(NCCN1CCC(n2c(=O)[nH]c3ccccc32)CC1)c1cc(-c2ccccc2)no1,50.8% (inactive)
18,O=C(NCCN1CCC(n2c(=O)[nH]c3ccccc32)CC1)c1cc([N+](=O)[O-])cc([N+](=O)[O-])c1,102% (inactive)
19,C[C@@H](CN1CCC(c2nc3ccccc3[nH]2)CC1)NC(=O)C1CC1c1ccccc1 (stereo not given in full),90.3% (inactive)
20,C[C@@H](CN1CCC(n2nnc3cc(C(F)(F)F)ccc32)CC1)NC(=O)c1ccc2ccccc2c1,107% (inactive)

row,Compound,remaining activity
1,C[C@@H](CN1CCC(n2c(=O)[nH]c3ccccc32)CC1)NC(=O)c1ccc(C(F)(F)F)cc1,76.2% (inactive)
2,CS(=O)(=O)N1CC2(CCN(CCNC(=O)c3cnc4ccccc4c3)CC2)c2ccccc21,83.7% (inactive)
3,C[C@@H](CN1CCC(n2c(=O)[nH]c3ccccc32)CC1)NC(=O)c1cc2cc(F)ccc2[nH]1,0.758% (active)
4,O=C(NCCN1CCC(n2c(=O)[nH]c3ccc(F)cc32)CC1)c1ccc(C(F)(F)F)cc1,61.8% (inactive)
5,O=C(NCCN1CCC2(C=Cc3ccccc32)CC1)c1cnc2ccccc2c1,92.4% (inactive)
6,C[C@H](CN1CCC(n2nnc3ccccc32)CC1)NC(=O)c1ccc2ccccc2c1,48.2% (active)
7,CCS(=O)(=O)NCCN1CCC(n2c(=O)[nH]c3ccccc32)CC1,100% (inactive)
8,NCCN1CCC(n2c(=O)[nH]c3cc(Cl)ccc32)CC1 (tested in a mixture with another compound),83.1% (inactive)
9,C[C@@H](CN1CCC(n2c(=O)[nH]c3cc(Br)ccc32)CC1)NC(=O)c1ccc(F)cc1,80.4% (inactive)
10,CCNC(=S)NCCN1CCC(n2c(=O)[nH]c3ccccc32)CC1,78.2% (inactive)
11,Cn1c(=O)n(C2CCN(CCNC(=O)c3ccc4ccccc4c3)CC2)c2ccccc21,52.7% (inactive)
12,O=c1[nH]c2ccccc2n1C1CCN(CCNS(=O)(=O)c2ccccc2C(F)(F)F)CC1,98% (inactive)
13,O=C(NCCN1CCN(c2ccncc2)CC1)c1ccc(Cl)cc1,116% (inactive)
14,C[C@@H](CN1CCC(n2c(=O)[nH]c3ccccc32)CC1)NC(=O)CCc1ccc(F)cc1,48.9% (active)
15,O=C(NCCN1CCC(n2c(=O)[nH]c3ccccc32)CC1)C1(c2ccccc2)CCC1,86.3% (inactive)
16,O=C(NCCN1CCC(n2c(=O)[nH]c3ccccc32)CC1)c1cc2ccc3ccccc3c2c2ccccc12,109% (inactive)
17,O=C(NCCN1CCC(n2c(=O)[nH]c3ccccc32)CC1)c1cnccn1,139% (inactive)
18,O=C(NCCN1CCC(n2c(=O)[nH]c3ccccc32)CC1)N1c2ccccc2C=Cc2ccccc21,66.5% (inactive)
19,Cc1cccc(NC(=O)NCCN2CCC(n3c(=O)[nH]c4ccccc43)CC2)c1,111% (inactive)
20,O=C1c2ccccc2C(=O)N1CCCN1CCC(c2nc3ccccc3[nH]2)CC1,82.5% (inactive)
